Data from PubChem BioAssay (NCATS).
A number with no mark means an inactive call. The source made the active and inactive calls. The rule behind the calls is not given here.

system: HIV-1 nucleocapsid protein NCp7 (binding to TG oligonucleotide); assay: HIV Nucleocapsid (AID 346); details: HIV-1 NC / fluorescein-TGTGTGTG probe, fluorescence polarization;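 note: potency is for inhibitors that block NC binding and lower polarization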
Procedure, shortened: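 HIV-1 NC (100 nM) binding to fluorescein-labelled ssDNA TG4xF (10 nM) in Hepes pH 7.5, 250mM NaCl, 1uM ZnCl2, TCEP and 2-mercaptoethanol; compounds pin-transferred, 1 hr room temperature, fluorescence polarization read on CCD imager.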
Potency is the fitted concentration of half-maximal effect.

| Structure (SMILES) | Potency |
| --- | --- |
| COc1ccc(C(=O)N2CCC3(CC2)CCN(c2ccccn2)CC3)cc1 | > 20 µM |
| CN(C)C(=O)c1ccc(-c2ccc3ncnc(Nc4ccccc4)c3c2)cc1 | > 20 µM |
| Cc1noc(C)c1-c1nc(NC2CCNCC2)c2ccccc2n1 | > 20 µM |
| COc1ccc(C(=O)N2CCC3(CCCN(C(=O)NC(C)C)C3)CC2)cc1 | > 20 µM |
| CN(C)c1ccc(-c2cc(Nc3ccc(F)cc3)ncn2)cc1 | > 20 µM |
| Cc1nc2cnc(Oc3cccc(Cl)c3)nc2n(C2CC2)c1=O | > 20 µM |
| CCNc1ncc2nc(-c3ccc(OC)cc3)c(=O)n(Cc3cccc(OC)c3)c2n1 | 4.61 µM (active) |
| COc1ncc2nc(-c3ccc(Cl)cc3)c(=O)n(CCc3ccccc3)c2n1 | > 20 µM |
| CN(C)c1ncc2nc(-c3cccs3)c(=O)n(CCc3ccccc3)c2n1 | > 20 µM |
